# Hit rate of the full screen: of about 66,000 compounds, about 960 (1.5%) showed an effect of 50% or more. What follows is part of a selection rich in strong results, with near analogues and random picks from the rest.
# System: Trypanosoma brucei
# Test: Trypanosoma brucei 72 hour study
# Assay type: functional, organism-based
# Design: scale not given: in the data most compounds retested in dose-response had high values
compound,measurement,setting,value
CS(=O)(=O)c1ccc(CN2C[C@H]3CC[C@@H]2CN(c2ncccn2)C3)cc1,Percent Effect,"30 µM, 30.03 µM",-59.99%
Cc1ccc(C#N)c(N2CCC(c3nccn3CCN(C)C)CC2)n1,Percent Effect,"30 µM, 30.03 µM",57.26%
Cc1ccc(C#N)c(N2CCC(c3nccn3Cc3cscn3)CC2)n1,Percent Effect,"30 µM, 30.03 µM",31.21%
CN(C)CCn1ccnc1C1CCN(c2cc(N)nc(N)n2)CC1,Percent Effect,"30 µM, 30.03 µM",1.166%
O=C1C[C@H]2CC[C@@H](CN1)N2C(=O)CCc1ccc2c(c1)OCO2,Percent Effect,"30.3 µM, […]",6.652%
COc1ccc(C2=CCN(C(=O)C3CCN(C)C(=O)C3)CC2)cc1 (stereo unspecified),Percent Effect,"30 µM, 30.03 µM",57.6%
Cc1ccc(C2=CCN(C(=O)C3CCN(C)C(=O)C3)CC2)cc1 (stereo unspecified),Percent Effect,"30.3 µM, […]",-12.11%
COc1ccc(C2=CCN(C(=O)C3CCC3)CC2)cc1,Percent Effect,"30.3 µM, […]",-20.1%
CC(C)OCCCN(Cc1ccncc1)Cc1cccc(F)c1.Cl,Percent Effect,"30.3 µM, […]",-29.62%
Cc1ccccc1C1(C(=O)NCCN2CCC(C)CC2)CCOCC1,Percent Effect,"30.3 µM, […]",1.423%
N#Cc1c(Cl)nsc1NCC1(c2ccccc2)CCC1,Percent Effect,"30.3 µM, […]",100.1%
COc1ccccc1C1(CNc2snc(Cl)c2C#N)CCOCC1,Percent Effect,"30.3 µM, […]",0.1302%
COc1ccccc1C1(CNc2snc(Cl)c2C#N)CCCC1,Percent Effect,"30.3 µM, […]",35.81%
Cc1cccc(N2CCc3ncc(CNc4ccccn4)n3CC2)n1.O=C(O)C(F)(F)F.O=C(O)C(F)(F)F,Percent Effect,"30.3 µM, […]",-45.99%
Cl.NCC(=O)N1CCCC1c1nccnc1Nc1ncccn1 (stereo unspecified),Percent Effect,"30.3 µM, […]",-17.2%
C=C(C)CN1CCN(Cc2cnc(-c3ccc(OC)cc3)nc2)CC1.O=C(O)CC(O)(CC(=O)O)C(=O)O,Percent Effect,"30.3 µM, […]",2.32%
Cc1ccc(N[C@@H]2CN(Cc3cc(C)on3)C[C@@H]3CCCO[C@@H]32)nn1.O=C(O)C(F)(F)F.O=C(O)C(F)(F)F,Percent Effect,"30.3 µM, […]",-34.05%
COc1ccccc1N1CCC(NCc2c(C)noc2C)C1 (stereo unspecified),Percent Effect,"30 µM, 30.03 µM",-20.42%
Cc1noc(CNc2c(N3CCCC3)cccc2N2CCCC2)n1,Percent Effect,"30.3 µM, […]",-1.503%
Cc1noc(C)c1CNc1c(N2CCCC2)cccc1N1CCCC1,Percent Effect,"30.3 µM, […]",99.93%
O=C(NCc1ccco1)[C@@H]1CCO[C@@H]2CCN(C3CCOCC3)C[C@H]21.O=C(O)C(F)(F)F,Percent Effect,"30 µM, 30.03 µM",-32.7%
CC(=O)N1[C@H](CN(C)C)C[C@@H]2CN(C(=O)c3ccno3)CC[C@@H]21.O=C(O)C(F)(F)F,Percent Effect,"30.3 µM, […]",5.246%
Cc1nc(C)n(CC2CN(Cc3cccc4ccccc34)CCO2)n1 (stereo unspecified),Percent Effect,"30.3 µM, […]",20.23%
Cc1nc(C)n(CC2CN(Cc3ccccc3C#N)CCO2)n1 (stereo unspecified),Percent Effect,"30.3 µM, […]",19.46%
Cc1nc(C)n(CC2CN(Cc3ccccc3OC(C)C)CCO2)n1 (stereo unspecified),Percent Effect,"30.3 µM, […]",101%
Cn1cc(CN2CCC[C@]3(C[C@@H](Oc4ncccc4F)CO3)C2)cn1.O=C(O)C(F)(F)F.O=C(O)C(F)(F)F,Percent Effect,"30.3 µM, […]",0.8954%
CNC(=O)[C@H]1C[C@@H]2CN(Cc3ccccc3)C[C@H]1O2.O=C(O)C(F)(F)F,Percent Effect,"30.3 µM, […]",0.1079%
CN1CCN(c2ncccn2)CC(C(=O)N(C)C)C1 (stereo unspecified),Percent Effect,"30.3 µM, […]",-26.5%
CN(C)Cc1nc2c(o1)CN(S(=O)(=O)c1cccs1)C2.O=C(O)C(F)(F)F,Percent Effect,"30.3 µM, […]",5.819%
CC(C(=O)N(C)C)N1CCc2onc(-c3cccc(F)c3)c2C1 (stereo unspecified),Percent Effect,"30 µM, 30.03 µM",-18.33%
CC(C)Cc1nc(CN2CCc3onc(-c4cccc(F)c4)c3C2)no1,Percent Effect,"30 µM, 30.03 µM",18.46%
CC(C)(C)c1nc(CN2CCc3onc(-c4cccc(F)c4)c3C2)no1,Percent Effect,"30 µM, 30.03 µM",51.86%
Cn1ncc(CN2CCc3onc(-c4cccc(F)c4)c3C2)c1C1CC1,Percent Effect,"30 µM, 30.03 µM",32.05%
Fc1cccc(-c2noc3c2CN(Cc2cncn2C2CC2)CC3)c1,Percent Effect,"30 µM, 30.03 µM",24.68%
CC(C)c1nc(CN2CCc3onc(-c4cccc(F)c4)c3C2)no1,Percent Effect,"30 µM, 30.03 µM",51.01%
Cn1cc(CNC2CC3(CCN(S(C)(=O)=O)CC3)c3ccccc32)cn1.O=C(O)C(F)(F)F (stereo unspecified),Percent Effect,"30.3 µM, […]",-14.03%
CC(C)c1nnc(N2C[C@@H]3CC[C@H](C2)N(CC2CCC2)C3)s1,Percent Effect,"30 µM, 30.03 µM",-2.589%
CN(C)Cc1cnc(C2CCN(C(=O)c3ccccc3F)C2)[nH]1.Cl (stereo unspecified),Percent Effect,"30.3 µM, […]",3.217%
O=C(Cn1ccc2sccc2c1=O)NCCCc1ccccc1,Percent Effect,"30 µM, 30.03 µM",-11.95%
Cn1cccc1C(=O)N1CCC2(CC1)CC(N1CCOCC1)C2.O=C(O)C(F)(F)F,Percent Effect,"30.3 µM, […]",-54.57%
CCNC(=O)NC1CCC(Oc2ccccc2C#N)CC1 (stereo unspecified),Percent Effect,"30 µM, 30.03 µM",74.2%
CN(C)C1(C(=O)NC2CCC(Oc3ccccc3C#N)CC2)CCC1 (stereo unspecified),Percent Effect,"30 µM, 30.03 µM",-17.82%
CN(C)CCN(C)C(=O)NC1CCC(Oc2ccccc2C#N)CC1 (stereo unspecified),Percent Effect,"30 µM, 30.03 µM",7.047%
CCOCc1ccc(CNc2cncc(-n3cccn3)n2)cc1,Percent Effect,10 µM,-32.35%
CC(NC(=O)C(C)(C)C)c1cc(O)nc(-c2cccnc2)n1 (stereo unspecified),Percent Effect,"30.3 µM, […]",-7.147%
CC(=O)NCC1CCN(C(=O)c2csc(-c3ccc(C)cc3C)n2)CC1,Percent Effect,"30 µM, 30.03 µM",56.57%
CC(=O)N1CCN(C(=O)c2csc(-c3ccc(C)cc3C)n2)CC1,Percent Effect,10 µM,-21.97%
CC(=O)N1CCCN(C(=O)c2csc(-c3ccc(C)cc3C)n2)CC1,Percent Effect,"30 µM, 30.03 µM",20.93%
CN(C)C1CCC2(CCN(Cc3nccn3C)CC2)c2ccccc21.O=C(O)C(F)(F)F.O=C(O)C(F)(F)F (stereo unspecified),Percent Effect,"30.3 µM, […]",-42.21%
CNCC(=O)N1CC(c2cc(Nc3ncccn3)nc(C)n2)C1.Cl,Percent Effect,"30 µM, 30.03 µM",-14.51%
Cn1cnnc1C1CCCN(C(=O)c2cc(-c3ccccc3)on2)C1 (stereo unspecified),Percent Effect,"30 µM, 30.03 µM",-25.06%
CCN(CC)CCCNCc1cc2cccc(C)c2[nH]c1=O,Percent Effect,"30.3 µM, […]",-3.275%
CCN(CC)CCCNCc1cc2cc(C)cc(C)c2[nH]c1=O,Percent Effect,"30.3 µM, […]",66.62%
CCN(CC)CCCNCc1cc2cc(C)ccc2[nH]c1=O,Percent Effect,"30.3 µM, […]",-2.792%
Cc1cc(C(=O)NCCN2CCCCC2C)nn1C(C)(C)C (stereo unspecified),Percent Effect,"30 µM, 30.03 µM",-37.93%
Cl.O=C(Nc1cccc(CNCc2ccsc2)c1)C1CC1,Percent Effect,10 µM,-60.42%
COCc1cc(NCCCSc2nnc(C)s2)ncn1,Percent Effect,"30 µM, 30.03 µM",0.4948%
CNC(=O)CC1CC2(CCN(CC3CC3)CC2)Oc2ccccc21.O=C(O)C(F)(F)F (stereo unspecified),Percent Effect,"30.3 µM, […]",-8.019%
O=C(CCc1nc(-c2ccccc2)no1)N[C@H]1COC[C@@H]1N1CCCC1,Percent Effect,"30.3 µM, […]",62.68%
CCO[C@H]1COC[C@@H]1NC(=O)CCc1nc(-c2ccccc2)no1,Percent Effect,"30.3 µM, […]",-3.299%
CO[C@H]1CNC[C@@H]1NC(=O)CCc1nc(-c2ccccc2)no1,Percent Effect,"30.3 µM, […]",14.68%
